# Earlier results as cited in PubChem BioAssay AID977611.
# Hit rate of the full screen: of about 3,900 compounds, about 3,900 (100%) were called active. The limit is not given here; nearly all actives have Kd up to about 4200 µM. So high a share suggests a set chosen from earlier hits. This is one part of the list. Numbered stars: 1 amine (or outer) side, 2 acyl side, 3 side chain; on linkers, the order of the positions; unused ones are H or OH. Starred links: 1 amine or outer side, 2 acyl side, 3 side chain; linkers in the order of their positions; H or OH if unused. Positions of bridges follow the written chain, without caps; N, C: chain ends. Bridge positions count the residues as written; N and C are the ends. Where a SMILES comes first, the peptide text is derived from it. Non-standard residues stand in square brackets, D forms with d. Square brackets hold non-standard residues; d marks the D form. Residues, ends and D or L forms follow the SMILES beside them. Peptide text beside a SMILES is read from it. [ ]: non-standard residue; d: D form. X1 = O=C([C@H](Cc1ccc(O[P+](O)(O)O)cc1)N[*:1])[*:2]; Orn(CH(NH2)2) = NC(N)NCCC[C@H](N)C(=O)O; Pro(4,5-dehydro) = O=C(O)[C@@H]1CC=CN1
# Test: PubChem AID 977611
# Conditions: PDB protein-ligand complexes, literature Kd
smiles,measurement,setting,value
NC(N)NCCC[C@H](N)C(=O)N[C@@H](CO)C(=O)N[C@@H](Cc1ccccc1)C(=O)N[C@@H](CO[P+](O)(O)O)C(=O)N[C@@H](CCC(=O)O)C(=O)N1CCC[C@H]1C(=O)N[C@@H](Cc1ccccc1)C(=O)NCC(=O)O,Kd,"protein: 14-3-3 protein epsilon, PDB entry 3ual",1550 nM (active)
C[C@H](N)C(=O)N[C@@H](CS)C(=O)N[C@@H](CO[P+](O)(O)O)C(=O)N1CCC[C@H]1C(=O)N[C@@H](CCC(N)=O)C(=O)N[C@@H](Cc1ccccc1)C(=O)NCC(=O)O,Kd,"protein: Breast cancer type 1 susceptibility protein, PDB entry 4igk",28200 nM (active)
CSCC[C@H](NC(=O)[C@@H]1CCCN1C(=O)[C@H](CC(N)=O)NC(=O)[C@@H]1CCCN1C(=O)[C@H](Cc1cnc[nH]1)NC(=O)[C@@H](N)CC(C)C)C(=O)N[C@@H](Cc1ccc(O[P+](O)(O)O)cc1)C(=O)N[C@@H](C)C(=O)N[C@@H](CCCNC(N)N)C(=O)O (H-LHPNPM[X1]A[Orn(CH(NH2)2)]-OH),Kd,"protein: Protein Dok7(PH-PTB), PDB entry 3ml4",4700 nM (active)
CC[C@H](C)[C@H](NC(=O)[C@H](CCCNC(N)N)NC(=O)[C@H](CC(N)=O)NC(=O)[C@H](Cc1ccccc1)NC(=O)[C@@H](NC(=O)[C@@H]1CCCN1C(=O)[C@H](CC(C)C)NC(=O)[C@H](CCCNC(N)N)NC(=O)[C@@H](N)CCCNC(N)N)[C@@H](C)CC)C(=O)N[C@@H](CO)C(=O)N[C@H](C(=O)N[C@@H](CO)C(=O)O)C(C)C (H-[Orn(CH(NH2)2)][Orn(CH(NH2)2)]LPIFN[Orn(CH(NH2)2)]ISVS-OH),Kd,"protein: CCR4-NOT transcription complex subunit 1, PDB entry 4j8s",2000 nM (active)
C[C@H](NC(=O)[C@H](CCC(=O)O)NC(=O)[C@@H]1CCCN1C(=O)[C@H](Cc1ccccc1)NC(=O)[C@@H](NC(=O)[C@@H]1CCCN1C(=O)[C@H](CO[P+](O)(O)O)NC(=O)[C@H](CCC(N)=O)NC(=O)[C@@H]1CCCN1)[C@@H](C)O)C(=O)NCC(=O)O,Kd,"protein: Breast cancer type 1 susceptibility protein(BRCA1), PDB entry 3coj",5200 nM (active)
CC(C)C[C@H](NC(=O)CNC(=O)[C@H](CC(N)=O)NC(=O)[C@@H](N)Cc1ccccc1)C(=O)N[C@H](C(=O)N[C@@H](CO[P+](O)(O)O)C(=O)N1CCC[C@H]1C(=O)N[C@@H](CCC(N)=O)C(=O)N[C@@H](CCCNC(N)N)C(=O)N[C@@H](CO[P+](O)(O)O)C(=O)O)[C@@H](C)O,Kd,"protein: Saccharomyces cerevisiae Skp1 and Cdc4 (263-744), PDB entry 3v7d",410 nM (active)
CC(C)[C@H](NC(=O)[C@@H]1CCCN1C(=O)[C@H](CO[P+](O)(O)O)NC(=O)[C@@H](N)CCCNC(N)N)C(=O)N[C@@H](Cc1ccccc1)C(=O)N[C@@H](CO)C(=O)O,Kd,"protein: Breast cancer type 1 susceptibility protein, PDB entry 4ifi",3340 nM (active)
CC(C)C[C@H](NC(=O)[C@H](CCCNC(N)N)NC(=O)[C@H](Cc1ccccc1)NC(=O)[C@@H](N)CC(C)C)C(=O)N[C@@H](CCCNC(N)N)C(=O)N[C@@H](Cc1c[nH]cn1)C(=O)N[C@@H](Cc1ccccc1)C(=O)N1CCC[C@H]1C(=O)N[C@@H](CS)C(=O)NCC(=O)N[C@@H](CC(N)=O)C(=O)N[C@H](C(=O)N[C@@H](CC(N)=O)C(=O)N[C@@H](Cc1ccc(O)cc1)C(=O)NCC(=O)N[C@@H](Cc1ccc(O)cc1)C(=O)N[C@@H](CCC(N)=O)C(=O)N[C@@H](CCC(N)=O)C(=O)N[C@@H](CCC(N)=O)C(=O)O)C(C)C (HELM PEPTIDE1{L.F.[NC(N)NCCC[C@H](N[*:1])C(=O)[*:2]].L.[NC(N)NCCC[C@H](N[*:1])C(=O)[*:2]].H.F.P.C.G.N.V.N.Y.G.Y.Q.Q.Q}$$$$V2.0),Kd,"protein: PTB domain of SNT-2, PDB entry 2kup",200 nM (active)
CC(C)C[C@H](NC(=O)[C@H](CC(N)=O)NC(=O)[C@H](Cc1ccccc1)NC(=O)[C@@H](N)CO)C(=O)N[C@@H](C)C(=O)N1CCC[C@H]1C(=O)N[C@@H](CC(C)C)C(=O)NCC(=O)N[C@@H](CCCNC(N)N)C(=O)N[C@@H](CCCNC(N)N)C(=O)N[C@@H](CCCNC(N)N)C(=O)N[C@H](C(=O)N[C@@H](CCC(N)=O)C(=O)N[C@@H](CO)C(=O)N[C@@H](CCC(N)=O)C(=O)O)C(C)C (H-SFNLAPLG[Orn(CH(NH2)2)][Orn(CH(NH2)2)][Orn(CH(NH2)2)]VQSQ-OH),Kd,"protein: Telomeric repeat-binding factor 2(TRF2 TRFH domain), PDB entry 3bu8",120 nM (active)
"CC(C)C[C@H](NC(=O)[C@H](CC(C)C)NC(=O)[C@H](CCC(=O)O)NC(=O)[C@@H]1CC=CN1C(=O)[C@H](C)NC(=O)[C@@H]1CCCN1)C(=O)NCC(=O)O (H-PA[Pro(4,5-dehydro)]ELLG-OH)",Kd,"protein: anti-hinge rabbit antibody 2095-2, PDB entry 4o4y",15.5 nM (active)
CC[C@H](C)[C@H](NC(=O)[C@@H](NC(=O)[C@@H](N)CC(C)C)C(C)C)C(=O)N[C@@H](C)C(=O)NCC(=O)N[C@@H](CC(N)=O)C(=O)N1CCC[C@H]1C(=O)N[C@@H](C)C(=O)N[C@@H](Cc1ccc(O[P+](O)(O)O)cc1)C(=O)N[C@@H](CCCNC(N)N)C(=O)N[C@@H](CO)C(=O)O (H-LVIAGNPA[X1][Orn(CH(NH2)2)]S-OH),Kd,"protein: PTB domain of insulin receptor substrate-1(IRS-1), PDB entry 1irs",6000 nM (active)
C[C@@H]1O[C@@H](O)[C@H](O)[C@H](O)[C@H]1O[C@H]1O[C@H](CO)[C@@H](O)[C@H](O[C@H]2O[C@H](C)[C@@H](O)C[C@H]2O)[C@@H]1O[C@H]1O[C@H](CO)[C@H](O)[C@H](O[C@@H]2O[C@@H](C)[C@H](O[C@H]3O[C@H](CO)[C@@H](O)[C@H](O[C@H]4O[C@H](C)[C@@H](O)C[C@H]4O)[C@@H]3O[C@H]3O[C@H](CO)[C@H](O)[C@H](O)[C@H]3O)[C@@H](O)[C@H]2O)[C@H]1O,Kd,"protein: Bifunctional tail protein, PDB entry 3th0",75800 nM (active)
C[C@H]1O[C@H](O[C@H]2[C@H](O)[C@@H](O)[C@@H](O[C@H]3[C@H](O)[C@@H](O)[C@@H](O)O[C@@H]3CO)O[C@@H]2CO)[C@H](O)[C@@H](O)[C@@H]1N[C@H]1CC(CO)[C@@H](O)[C@H](O)[C@H]1O (stereo not given in full),Kd,"protein: Carbohydrate ABC transporter substrate-binding protein, CUT1 family (TC 3.A.1.1.-) EUR_01830, PDB entry 4uac",288 nM (active)
OC[C@H]1O[C@H](O[C@H]2[C@H](O)[C@@H](O)[C@@H](O[C@H]3[C@H](O)[C@@H](O)[C@@H](O[C@H]4[C@H](O)[C@@H](O)[C@@H](O)O[C@@H]4CO)O[C@@H]3CO)O[C@@H]2CO)[C@H](O)[C@@H](O)[C@@H]1O,Kd,"protein: Outer membrane protein SusF, PDB entry 4fe9",990000 nM (active)
O=C1O[C@H](CO)[C@@H](O[C@@H]2O[C@H](CO)[C@@H](O)[C@H](O)[C@@H]2O)[C@H](O)[C@@H]1O,Kd,"protein: ABC transporter substrate-binding protein MnBP3, PDB entry 4pft",2.3 nM (active)
O=P(O)(O)OC[C@H]1OC(O[C@@H]2O[C@H](CO)[C@@H](O)[C@H](O)[C@H]2O)[C@H](O)[C@@H](O)[C@@H]1O (stereo not given in full),Kd,"protein: trehalose operon repressor, PDB entry 1BYK",10000 nM (active)
OC[C@H]1CNC[C@@H](O[C@H]2O[C@H](CO)[C@@H](O)[C@H](O)[C@@H]2O)[C@@H]1O,Kd,"protein: GLYCOSYL HYDROLASE FAMILY 71 BxGH99, PDB entry 4v27",217 nM (active)
OC[C@H]1O[C@H](O[C@H]2[C@@H](O)[C@@H](CO)O[C@@H](O[C@H]3[C@H](O)[C@@H](O)[C@H](O)O[C@@H]3CO)[C@@H]2O)[C@H](O)[C@@H](O)[C@H]1O,Kd,"protein: PA-I GALACTOPHILIC LECTIN, PDB entry 2vxj",68000 nM (active)
CC(C)C[C@H]1NC(=O)[C@@H](Cc2c[nH]c3ccccc23)NC(=O)[C@@H](CCC(N)=O)NC(=O)[C@@H](Cc2c[nH]c3ccccc23)NC(=O)[C@@H](CCC(=O)O)NC(=O)[C@H]2CCCN2C(=O)[C@@H](Cc2ccc(O)cc2)NC(=O)[C@@H](CC(=O)O)NC(=O)[C@H](NC(=O)[C@@H](C)NC(=O)CNC(=O)[C@H](N)CCCCN)CSSC[C@H](C(=O)N[C@H](C)C(=O)N[C@H](C)C(=O)O)NC1=O,Kd,"protein: gp41 N-peptide, PDB entry 2r5b",2.5 nM (active)
same,Kd,"protein: gp41 N-peptide, PDB entry 2r5d",0.07 nM (active)
CC(=O)N[C@@H](C)C(=O)N[C@@H](CC(C)C)C(=O)N[C@H]1CSSC[C@@H](C(=O)N[C@@H](CCC(N)=O)C(=O)N[C@@H](Cc2ccccc2)C(=O)N[C@H](C(=O)N[C@@H](CCC(=O)O)C(N)=O)C(C)C)NC(=O)[C@H](Cc2ccc(O)cc2)NC(=O)[C@H](Cc2c[nH]c3ccccc23)NC(=O)[C@H](CCCNC(N)N)NC(=O)[C@H](CC(=O)O)NC(=O)[C@H](C(C)C)NC(=O)[C@H](CCCNC(N)N)NC(=O)[C@@H]2CCCN2C(=O)[C@H](CC(=O)O)NC(=O)[C@H](CC(=O)O)NC1=O (Ac-ALCDDP[Orn(CH(NH2)2)]VD[Orn(CH(NH2)2)]WYCQFVE-NH2; disulfide 3-13),Kd,"protein: des-gla factor viia (heavy chain), PDB entry 1dva",8.5 nM (active)
C[C@@H]1NC(=O)[C@@H]2CSSC[C@H](NC(=O)CN)C(=O)N[C@@H](CSSC[C@@H](C(N)=O)NC(=O)[C@H](CCCNC(N)N)NC(=O)[C@H](Cc3c[nH]c4ccccc34)NC1=O)C(=O)N[C@@H](CO)C(=O)N[C@@H](CC(=O)O)C(=O)N1CCC[C@H]1C(=O)N[C@@H](CCCNC(N)N)C(=O)N2,Kd,"protein: A-AChBP, PDB entry 2byp",0.88 nM (active)
"CC[C@H](C)[C@H](NC(C)=O)C(=O)N[C@@H](CO)C(=O)N[C@@H]1C(=O)N[C@@H](CCCN=C(N)N)C(=O)N[C@H]2CCCCNC(=O)CC[C@@H](C(=O)O)NC(=O)[C@@H]3CCC(=O)OC[C@H](NC(=O)[C@@H]4CCCN4C(=O)[C@H](Cc4ccc(O)cc4)NC2=O)C(=O)N[C@@H](CC(=O)O[C@@H]1C)C(=O)N[C@@H](Cc1c[nH]c2ccccc12)C(=O)N3 (Ac-ISTRKYPSDWEE-OH; ester 3-9, 8-11; lactam 5-12)",Kd,"protein: Bovine Cationic trypsin, PDB entry 4ktu",685 nM (active)
CC[C@H](C)[C@H](N)C(=O)N[C@H](C(=O)NCC(=O)NCC(=O)N[C@H]1CSSC[C@@H](C(=O)O)NC(=O)[C@H](CCC(=O)O)NC(=O)[C@H](CCC(=O)O)NC(=O)[C@H](CCCN=C(N)N)NC(=O)[C@H](CC(=O)O)NC(=O)[C@H](CCSC)NC(=O)[C@H](Cc2c[nH]c3ccccc23)NC(=O)[C@H](Cc2ccc(O)cc2)NC(=O)[C@@H]2CCCN2C1=O)[C@@H](C)CC (H-IIGGCPYWMDREEC-OH; disulfide 5-14),Kd,"protein: Hepatocyte growth factor HGF-Beta V495, PDB entry 4o3u",400 nM (active)
"CC(C)C[C@H](NC(=O)[C@@H]1CSSC[C@@H]2NC(=O)[C@H](CC(N)=O)NC(=O)[C@@H](N)CSSC[C@H](NC(=O)[C@H](CC(C)C)NC(=O)[C@H](Cc3ccccc3)NC(=O)[C@H]([C@@H](C)O)NC(=O)[C@H](CCC(=O)O)NC(=O)[C@@H]3CCCN3C(=O)[C@H](C)NC(=O)[C@H](CCCCN)NC2=O)C(=O)N[C@@H](Cc2ccc(O)cc2)C(=O)N[C@@H](Cc2c[nH]c3ccccc23)C(=O)N[C@@H](CCCNC(N)N)C(=O)N1)C(=O)N[C@@H](CCC(N)=O)C(=O)N[C@@H](Cc1c[nH]cn1)C(N)=O (H-CNCKAPETFLCYW[Orn(CH(NH2)2)]CLQH-NH2; disulfide 1-11, 3-15)",Kd,"protein: E3 ubiquitin-protein ligase Mdm2, PDB entry 3iux",25.1 nM (active)
